{"source": "the supplement of paper PMC8728848", "binders": {"B1": {"name": "CSA (Cytisus scoparius), P29257 (protein)", "chain": "SEELSFSFTKFKTDQKNLILQRDALITPTGKLQLTTVENGKPAAYSLGRALYSTPIHIWDKSTGDEASFATFFSFVISDAPNPSTAATDGLAFFLAPADTQPQSAGGYLGLFEKDSSYNSSNQIVAVEFDTYYNSAWDPQTNPHIGIDVNTIKSKKVSSWGFKNGNVATVLITYQPSSKSLVASLVYPSGQTSDKTSYIISANVDLKATVPEWVRIGFSATTGQTDNYIETHDILSWSFKSKLPATKN"}}, "experiment_in_all_cases": "glycan array binding signal (z-score within array); higher = stronger binding", "conditions_in_all_cases": "glycan notation: IUPAC condensed, linker removed", "key": {"[1]": {"target": "Fuc(a1-2)Gal(b1-3)GalNAc(b1-4)[Neu5Ac(a2-3)]Gal(b1-4)Glc", "outline": "(§1)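 The binding signal is a Z-score computed within each array. Data were drawn from 3228 arrays in the Consortium for Functional Glycomics database, restricted to those with a known protein sequence. Scores were averaged over arrays of the same protein sequence at different concentrations or buffers, and over linkers, and negative values can be taken as non-binding.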"}, "[2]": {"target": "Fuc(a1-2)Gal6S(b1-3)GlcNAc6S", "outline": "as §1"}, "[3]": {"target": "Fuc(a1-2)[Gal(a1-3)]Gal(b1-4)[Fuc(a1-3)]Glc", "outline": "as §1"}, "[4]": {"target": "Fuc(a1-2)[GalNAc(a1-3)]Gal(b1-3)GlcNAc(b1-6)GalNAc", "outline": "as §1"}, "[5]": {"target": "Fuc(a1-2)[GalNAc(a1-3)]Gal(b1-4)GlcNAc(b1-3)Gal(b1-4)GlcNAc(b1-3)Gal(b1-4)GlcNAc", "outline": "as §1"}, "[6]": {"target": "Fuc(a1-2)[GalNAc(b1-3)]Gal", "outline": "as §1"}, "[7]": {"target": "Fuc(a1-3)[Gal3S(b1-4)]Glc", "outline": "as §1"}, "Fuc(b1-3)GlcNAc": {"target": "Fuc(b1-3)GlcNAc", "outline": "as §1"}, "Gal(a1-3)Gal(b1-4)Glc": {"target": "Gal(a1-3)Gal(b1-4)Glc", "outline": "as §1"}, "[8]": {"target": "Gal(a1-3)[Gal(a1-4)]Gal(b1-4)GlcNAc", "outline": "as §1"}, "[9]": {"target": "Gal(a1-4)Gal(b1-4)GlcNAc(b1-2)Man(a1-3)[Gal(a1-4)Gal(b1-4)GlcNAc(b1-2)Man(a1-6)]Man(b1-4)GlcNAc(b1-4)GlcNAc", "outline": "as §1"}, "Gal(b1-3)GalNAc": {"target": "Gal(b1-3)GalNAc", "outline": "as §1"}, "[10]": {"target": "Gal(b1-3)GalNAc(b1-3)Gal(a1-4)Gal(b1-4)Glc", "outline": "as §1"}, "[11]": {"target": "Gal(b1-3)GlcNAc(b1-3)Gal(b1-4)GlcNAc(b1-2)Man(a1-3)[Gal(b1-3)GlcNAc(b1-3)Gal(b1-4)GlcNAc(b1-2)Man(a1-6)]Man(b1-4)GlcNAc(b1-4)GlcNAc", "outline": "as §1"}, "[12]": {"target": "Gal(b1-4)GlcNAc(b1-3)Gal(b1-4)GlcNAc(b1-3)GalNAc", "outline": "as §1"}, "[13]": {"target": "Gal(b1-4)GlcNAc(b1-3)GalNAc", "outline": "as §1"}, "Gal3S6S(b1-4)GlcNAc": {"target": "Gal3S6S(b1-4)GlcNAc", "outline": "as §1"}, "GalNAc(a1-3)Gal": {"target": "GalNAc(a1-3)Gal", "outline": "as §1"}, "GalNAc(b1-3)Gal": {"target": "GalNAc(b1-3)Gal", "outline": "as §1"}, "[14]": {"target": "GalNAc(b1-3)Gal(a1-4)Gal(b1-4)GlcNAc", "outline": "as §1"}, "[15]": {"target": "GalNAc(b1-3)Gal(a1-4)Gal(b1-4)GlcNAc(b1-3)Gal(b1-4)Glc", "outline": "as §1"}, "[16]": {"target": "GalNAc(b1-3)Gal(a1-6)Gal(b1-4)Glc", "outline": "as §1"}, "GalNAc(b1-4)GlcNAc": {"target": "GalNAc(b1-4)GlcNAc", "outline": "as §1"}, "[17]": {"target": "GalNAc(b1-4)GlcNAc(b1-2)Man", "outline": "as §1"}, "[18]": {"target": "GalNAc(b1-4)GlcNAc(b1-2)Man(a1-3)[GalNAc(b1-4)GlcNAc(b1-2)Man(a1-6)]Man(b1-4)GlcNAc(b1-4)GlcNAc", "outline": "as §1"}, "[19]": {"target": "GalNAc(b1-4)GlcNAc(b1-3)GalNAc(b1-4)GlcNAc", "outline": "as §1"}, "GalNAc(b1-4)GlcNAc6S": {"target": "GalNAc(b1-4)GlcNAc6S", "outline": "as §1"}, "[20]": {"target": "Glc(a1-4)Glc(a1-4)Glc(a1-4)Glc", "outline": "as §1"}, "[21]": {"target": "GlcNAc(b1-2)Man(a1-3)[GlcNAc(b1-2)Man(a1-6)]Man(b1-4)GlcNAc(b1-4)[Fuc(a1-6)]GlcNAc", "outline": "as §1"}, "[22]": {"target": "GlcNAc(b1-2)Man(a1-3)[GlcNAc(b1-4)][GlcNAc(b1-2)Man(a1-6)]Man(b1-4)GlcNAc(b1-4)GlcNAc", "outline": "as §1"}, "[23]": {"target": "GlcNAc(b1-2)[GlcNAc(b1-4)]Man(a1-3)[GlcNAc(b1-4)][GlcNAc(b1-2)[GlcNAc(b1-6)]Man(a1-6)]Man(b1-4)GlcNAc(b1-4)[Fuc(a1-6)]GlcNAc", "outline": "as §1"}, "[24]": {"target": "GlcNAc(b1-4)Gal(b1-4)GlcNAc", "outline": "as §1"}, "[25]": {"target": "Man(a1-2)Man(a1-3)[Man(a1-2)Man(a1-6)]Man", "outline": "as §1"}, "[26]": {"target": "Man(a1-2)Man(a1-6)[Man(a1-3)]Man(a1-6)[Man(a1-2)Man(a1-2)Man(a1-3)]Man", "outline": "as §1"}, "[27]": {"target": "Man(a1-3)[Man(a1-6)]Man(b1-4)GlcNAc(b1-4)GlcNAc", "outline": "as §1"}, "[28]": {"target": "Man(a1-3)[Man(a1-6)]Man(b1-4)GlcNAc(b1-4)[Fuc(a1-6)]GlcNAc", "outline": "as §1"}, "[29]": {"target": "Neu5Ac(a2-3)Gal(b1-3)GalNAc(b1-4)[Neu5Ac(a2-3)]Gal(b1-4)Glc", "outline": "as §1"}, "[30]": {"target": "Neu5Ac(a2-3)Gal(b1-3)GlcNAc(b1-6)GalNAc", "outline": "as §1"}, "[31]": {"target": "Neu5Ac(a2-3)Gal(b1-3)[Neu5Ac(a2-6)]GalNAc", "outline": "as §1"}, "[32]": {"target": "Neu5Ac(a2-3)Gal(b1-3)[Neu5Ac(a2-6)]GlcNAc(b1-3)[Fuc(a1-3)[Gal(b1-4)]GlcNAc(b1-6)]Gal(b1-4)Glc", "outline": "as §1"}, "[33]": {"target": "Neu5Ac(a2-3)Gal(b1-4)GlcNAc(b1-3)Gal(b1-4)GlcNAc(b1-3)GalNAc", "outline": "as §1"}, "[34]": {"target": "Neu5Ac(a2-6)Gal(b1-4)GlcNAc(b1-3)[Neu5Ac(a2-6)Gal(b1-4)GlcNAc(b1-6)]GalNAc", "outline": "as §1"}, "[35]": {"target": "Neu5Ac(a2-6)Gal(b1-4)GlcNAc(b1-6)GalNAc", "outline": "as §1"}, "[36]": {"target": "Neu5Ac(a2-8)Neu5Ac(a2-8)Neu5Ac(a2-8)Neu5Ac(a2-3)[GalNAc(b1-4)]Gal(b1-4)Glc", "outline": "as §1"}, "[37]": {"target": "Neu5Gc(a2-3)Gal(b1-3)[Fuc(a1-4)]GlcNAc", "outline": "as §1"}}, "note": "Many of the other results were omitted from the sample, so the strongest signals are more common in it than they were."}
{"binder": "B1", "values": [{"measurement": "glycan array binding signal (z-score)", "setting": "[1]", "value": -0.177}, {"measurement": "glycan array binding signal (z-score)", "setting": "[2]", "value": -0.196}, {"measurement": "glycan array binding signal (z-score)", "setting": "[3]", "value": -0.201}, {"measurement": "glycan array binding signal (z-score)", "setting": "[4]", "value": -0.214}, {"measurement": "glycan array binding signal (z-score)", "setting": "[5]", "value": -0.012}, {"measurement": "glycan array binding signal (z-score)", "setting": "[6]", "value": 4.5}, {"measurement": "glycan array binding signal (z-score)", "setting": "[7]", "value": -0.165}, {"measurement": "glycan array binding signal (z-score)", "setting": "Fuc(b1-3)GlcNAc", "value": -0.186}, {"measurement": "glycan array binding signal (z-score)", "setting": "Gal(a1-3)Gal(b1-4)Glc", "value": -0.157}, {"measurement": "glycan array binding signal (z-score)", "setting": "[8]", "value": -0.124}, {"measurement": "glycan array binding signal (z-score)", "setting": "[9]", "value": -0.162}, {"measurement": "glycan array binding signal (z-score)", "setting": "Gal(b1-3)GalNAc", "value": -0.159}, {"measurement": "glycan array binding signal (z-score)", "setting": "[10]", "value": 0.019}, {"measurement": "glycan array binding signal (z-score)", "setting": "[11]", "value": -0.157}, {"measurement": "glycan array binding signal (z-score)", "setting": "[12]", "value": 0.306}, {"measurement": "glycan array binding signal (z-score)", "setting": "[13]", "value": -0.162}, {"measurement": "glycan array binding signal (z-score)", "setting": "Gal3S6S(b1-4)GlcNAc", "value": -0.186}, {"measurement": "glycan array binding signal (z-score)", "setting": "GalNAc(a1-3)Gal", "value": 3.51}, {"measurement": "glycan array binding signal (z-score)", "setting": "GalNAc(b1-3)Gal", "value": 2.98}, {"measurement": "glycan array binding signal (z-score)", "setting": "[14]", "value": 3.35}, {"measurement": "glycan array binding signal (z-score)", "setting": "[15]", "value": 2.76}, {"measurement": "glycan array binding signal (z-score)", "setting": "[16]", "value": 4.13}, {"measurement": "glycan array binding signal (z-score)", "setting": "GalNAc(b1-4)GlcNAc", "value": 6.99}, {"measurement": "glycan array binding signal (z-score)", "setting": "[17]", "value": 8.12}, {"measurement": "glycan array binding signal (z-score)", "setting": "[18]", "value": 3.25}, {"measurement": "glycan array binding signal (z-score)", "setting": "[19]", "value": 12.4}, {"measurement": "glycan array binding signal (z-score)", "setting": "GalNAc(b1-4)GlcNAc6S", "value": 9.73}, {"measurement": "glycan array binding signal (z-score)", "setting": "[20]", "value": -0.19}, {"measurement": "glycan array binding signal (z-score)", "setting": "[21]", "value": -0.139}, {"measurement": "glycan array binding signal (z-score)", "setting": "[22]", "value": -0.238}, {"measurement": "glycan array binding signal (z-score)", "setting": "[23]", "value": -0.166}, {"measurement": "glycan array binding signal (z-score)", "setting": "[24]", "value": -0.213}, {"measurement": "glycan array binding signal (z-score)", "setting": "[25]", "value": -0.234}, {"measurement": "glycan array binding signal (z-score)", "setting": "[26]", "value": -0.179}, {"measurement": "glycan array binding signal (z-score)", "setting": "[27]", "value": -0.142}, {"measurement": "glycan array binding signal (z-score)", "setting": "[28]", "value": -0.225}, {"measurement": "glycan array binding signal (z-score)", "setting": "[29]", "value": -0.247}, {"measurement": "glycan array binding signal (z-score)", "setting": "[30]", "value": -0.235}, {"measurement": "glycan array binding signal (z-score)", "setting": "[31]", "value": -0.159}, {"measurement": "glycan array binding signal (z-score)", "setting": "[32]", "value": -0.146}, {"measurement": "glycan array binding signal (z-score)", "setting": "[33]", "value": -0.216}, {"measurement": "glycan array binding signal (z-score)", "setting": "[34]", "value": -0.172}, {"measurement": "glycan array binding signal (z-score)", "setting": "[35]", "value": -0.202}, {"measurement": "glycan array binding signal (z-score)", "setting": "[36]", "value": -0.149}, {"measurement": "glycan array binding signal (z-score)", "setting": "[37]", "value": -0.202}]}
